Active and inactive are the calls of the source.
Columns and labels:
[1] = optical density shifts of acrAB sulA E. coli – strain DRC41, OD650, 48 h, E. coli filamentation inducer project, primary screen (AID 1152); settings: higher = more signal, called active from +8 up or from −8 down;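 also: E. coli MC1000 strain DRC41 lacking acrAB efflux pump and sulA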
[2] = probe aLefty1 binding on compound microarray – biochemical, small-molecule microarray, 635/667 nm fluorescence, primary screen (AID 1153); settings: higher = more signal;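 also: score merges spot fluorescence with signal-to-noise ratio from the scanned slide images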
[3] = plasmodial surface anion channel blockers, osmotic lysis – cell-based, P. falciparum Indochina, OD700, 1 h, primary screen (AID 1154); settings: P. falciparum Indochina infected RBC osmotic lysis, higher = more signal, called active from +8 up or from −8 down
[4] = plasmodial surface anion channel blockers, osmotic lysis – cell-based, P. falciparum Indochina, OD700, 2 h, primary screen (AID 1155);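 also: lysis reports solute entry through the parasite surface anion channel PSAC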; settings: P. falciparum Indochina infected erythrocytes, higher = more signal, called active from +8 up or from −8 down
[5] = changes in parasitized red cell lysis, either direction – P. falciparum Indochina, OD700, 3 h, PSAC antagonist project, primary screen (AID 1156); settings: P. falciparum-infected erythrocytes, osmotic lysis, higher = more signal, called active from +8 up or from −8 down
[6] = plasmodial surface anion channel blockers, osmotic lysis – cell-based, P. falciparum Indochina, OD700, 18 h, primary screen (AID 1157); settings: P. falciparum Indochina infected erythrocytes, osmotic lysis OD700, 18 h; higher = more signal, called active from +8 up or from −8 down
[7] = S6 kinase pathway phospho-S6 level changes – cell-based, A549, cytoblot, luminescence, serum-stimulated, primary screen (AID 1158); settings: 5 h, higher = more signal;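 also: serum-stimulated A549 lung adenocarcinoma cells; signal is phosphorylated S6 detected by cytoblot immunostaining with HRP secondary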
[8] = target: NADPH oxidase 2 (Homo sapiens) (UniProt P04839); assay: compounds shifting NOX2 Amplex Red fluorescence – cell-based, HEK293-NOX2, PMA-stimulated, NOX inhibitor project, primary screen (AID 1159); settings: 45 min, higher = more signal, called active from +8 up or from −8 down; also: test concentration not given here
Chain of NADPH oxidase 2 (Homo sapiens) (P04839 whole entry, looked up): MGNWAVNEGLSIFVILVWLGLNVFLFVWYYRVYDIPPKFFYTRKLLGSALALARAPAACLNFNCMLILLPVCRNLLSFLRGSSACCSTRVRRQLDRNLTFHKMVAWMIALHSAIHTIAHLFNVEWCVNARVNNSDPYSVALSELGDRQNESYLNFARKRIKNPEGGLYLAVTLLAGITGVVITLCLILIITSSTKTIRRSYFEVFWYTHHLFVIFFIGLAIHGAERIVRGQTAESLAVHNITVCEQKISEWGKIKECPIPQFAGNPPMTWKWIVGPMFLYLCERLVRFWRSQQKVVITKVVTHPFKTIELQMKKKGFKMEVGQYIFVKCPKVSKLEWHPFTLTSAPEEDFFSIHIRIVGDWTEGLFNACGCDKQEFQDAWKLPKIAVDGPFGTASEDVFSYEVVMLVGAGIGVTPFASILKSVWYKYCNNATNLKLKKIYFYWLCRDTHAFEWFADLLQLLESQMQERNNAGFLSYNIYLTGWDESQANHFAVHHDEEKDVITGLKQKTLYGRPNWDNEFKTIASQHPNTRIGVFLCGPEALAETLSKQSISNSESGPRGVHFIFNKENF

[9] = target: NADPH oxidase 4 (Homo sapiens) (UniProt Q9NPH5); assay: compounds shifting NOX4 Amplex Red fluorescence – cell-based, HEK293-NOX4, tetracycline-induced, NOX inhibitor project, primary screen (AID 1160); settings: HEK293-NOX4, Amplex Red H2O2 fluorescence, 45 min; higher = more signal, called active from +8 up or from −8 down
Chain of NADPH oxidase 4 (Homo sapiens) (Q9NPH5 whole entry, looked up): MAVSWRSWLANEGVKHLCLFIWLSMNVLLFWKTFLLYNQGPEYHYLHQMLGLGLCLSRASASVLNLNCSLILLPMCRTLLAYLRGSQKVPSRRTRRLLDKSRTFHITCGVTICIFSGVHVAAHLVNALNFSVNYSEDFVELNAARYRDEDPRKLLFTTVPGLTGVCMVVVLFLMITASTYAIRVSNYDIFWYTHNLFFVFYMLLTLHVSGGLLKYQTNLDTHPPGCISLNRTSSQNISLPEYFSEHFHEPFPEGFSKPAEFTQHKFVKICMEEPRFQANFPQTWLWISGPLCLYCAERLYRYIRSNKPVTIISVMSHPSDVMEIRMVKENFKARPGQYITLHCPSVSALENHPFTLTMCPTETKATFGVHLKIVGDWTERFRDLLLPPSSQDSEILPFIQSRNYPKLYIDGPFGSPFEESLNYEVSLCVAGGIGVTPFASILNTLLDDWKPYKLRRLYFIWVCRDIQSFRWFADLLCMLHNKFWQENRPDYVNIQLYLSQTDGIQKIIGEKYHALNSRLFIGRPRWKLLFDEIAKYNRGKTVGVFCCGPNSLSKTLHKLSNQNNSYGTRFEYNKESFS

[10] = target: NADPH oxidase 5 (Homo sapiens) (UniProt Q96PH1); assay: compounds shifting NOX5 Amplex Red fluorescence – cell-based, HEK293-NOX5, NOX inhibitor project, primary screen (AID 1161); settings: HEK293-NOX5, ionomycin, 45 min, higher = more signal
Chain of NADPH oxidase 5 (Homo sapiens) (Q96PH1 whole entry, looked up): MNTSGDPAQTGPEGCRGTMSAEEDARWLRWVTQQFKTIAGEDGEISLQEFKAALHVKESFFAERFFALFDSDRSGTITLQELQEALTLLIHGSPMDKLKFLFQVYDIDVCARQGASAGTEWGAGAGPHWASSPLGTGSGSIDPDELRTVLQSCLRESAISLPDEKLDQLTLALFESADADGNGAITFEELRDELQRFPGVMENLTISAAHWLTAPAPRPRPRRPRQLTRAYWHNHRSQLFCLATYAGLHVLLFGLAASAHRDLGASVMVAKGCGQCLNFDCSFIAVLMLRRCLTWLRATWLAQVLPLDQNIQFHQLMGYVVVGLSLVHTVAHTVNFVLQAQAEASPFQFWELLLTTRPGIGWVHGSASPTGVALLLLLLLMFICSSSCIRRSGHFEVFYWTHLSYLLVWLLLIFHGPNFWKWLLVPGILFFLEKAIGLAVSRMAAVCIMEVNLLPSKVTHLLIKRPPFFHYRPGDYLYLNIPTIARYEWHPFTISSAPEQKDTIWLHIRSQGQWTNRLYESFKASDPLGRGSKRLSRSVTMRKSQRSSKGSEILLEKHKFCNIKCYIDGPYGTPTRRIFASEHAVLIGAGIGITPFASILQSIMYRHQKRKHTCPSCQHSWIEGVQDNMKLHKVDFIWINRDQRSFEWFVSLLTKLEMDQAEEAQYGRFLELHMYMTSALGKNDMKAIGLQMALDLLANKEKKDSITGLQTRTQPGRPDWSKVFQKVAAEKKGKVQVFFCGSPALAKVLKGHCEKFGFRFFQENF

[11] = compound effects on lung adenocarcinoma cell viability – A549, calcein-AM fluorescence, 48 h, basal, profiling panel (AID 1162); settings: higher = more signal; also: test concentration not given here
[12] = compound effects on differentiated 3T3-L1 adipocyte viability – cell-based, 3T3-L1 adipocytes, calcein-AM fluorescence, 48 h, basal, profiling panel (AID 1163); settings: 3T3-L1 adipocytes viability, higher = more signal; also: test concentration not given here
[13] = compound effects on hepatocellular carcinoma cell viability – HepG2, calcein-AM fluorescence, 48 h, basal, profiling panel (AID 1164); settings: higher = more signal; also: test concentration not given here
[14] = compound effects on multiple myeloma cell viability – MM1S, calcein-AM fluorescence, 48 h, basal, profiling panel (AID 1165); settings: higher = more signal;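 also: viability of MM1S multiple myeloma cells under basal unstimulated conditions; test concentration not given here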
[15] = calcein-AM signal in unstimulated myeloma cells – cell-based, calcein-AM fluorescence, 48 h, PK04 Diversity Set, profiling panel (AID 1166); settings: RPMI8226 myeloma viability, higher = more signal;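 also: cells grown under basal conditions without added stimulus; test concentration not given here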
[16] = JC-1 mitochondrial signal, unstimulated HepG2 cells – cell-based, JC-1 fluorescence, 24 h, 100 nL compound, profiling panel (AID 1167); settings: HepG2 mitochondrial potential, higher = more signal; also: test concentration not given here
[17] = JC-1 mitochondrial signal, unstimulated adipocytes – cell-based, JC-1 fluorescence, 3T3-L1 adipocytes, 24 h, 100 nL compound, profiling panel (AID 1168); settings: JC-1 mitochondrial fluorescence, higher = more signal, called active from +8 up or from −8 down; also: test concentration not given here
[18] = JC-1 mitochondrial signal, unstimulated myeloma cells – cell-based, JC-1 fluorescence, RPMI8226, 24 h, 100 nL compound, profiling panel (AID 1169); settings: JC-1 mitochondrial potential fluorescence, higher = more signal; also: test concentration not given here
[19] = JC-1 mitochondrial signal, unstimulated MM1S myeloma – cell-based, JC-1 fluorescence, 24 h, 100 nL compound, profiling panel (AID 1170); settings: MM1S mitochondrial potential, higher = more signal; also: test concentration not given here
[20] = resazurin metabolic signal in A549 cells – cell-based, resazurin fluorescence, 24 h, PK04 Diversity Set, profiling panel (AID 1171); settings: A549 viability, higher = more signal, called active from +8 up or from −8 down; also: test concentration not given here

Compound	z-score [1]	composite z-score [2]	z-score [3]	z-score [4]	z-score [5]	z-score [6]	z-score [7]	z-score [8]	z-score [9]	z-score [10]	z-score [11]	z-score [12]	z-score [13]	z-score [14]	z-score [15]	z-score [16]	z-score [17]	z-score [18]	z-score [19]	z-score [20]
O=c1cccc(-c2ccc(F)cc2)o1	-0.527 (inactive)	0.0367	1.74 (inactive)	0.624 (inactive)	-0.099 (inactive)	0.832 (inactive)	-0.387	0.227 (inactive)	-1.19 (inactive)	-0.184	-0.562	0.616	-0.606	-0.0871	-0.913	0.0366	0.5 (inactive)	0.036	-0.0644	-0.0964 (inactive)
Cc1ccc([C@H]2C(C(=O)O)=C[C@@H](C(C)(C)C)N2S(=O)(=O)c2ccc(C)cc2)cc1	-1.18 (inactive)	0.141	0.212 (inactive)	0.934 (inactive)	-0.627 (inactive)	0.585 (inactive)	-0.213	0.96 (inactive)	-2.84 (inactive)	-0.357	-0.728	-0.85	-0.338	0.0315	-0.4	-0.892	-0.38 (inactive)	-0.0701	-1.19	-0.654 (inactive)
[N-]=[N+]=NCc1ccccc1[C@@H]1OC(c2ccc(OCCCO)cc2)=N[C@]1(Cc1ccccc1N=[N+]=[N-])C(=O)NCCN1CCOCC1	-0.04 (inactive)	0.254	16.5 (active)	2.41 (inactive)	1.46 (inactive)	1.45 (inactive)	-0.417	-2.49 (inactive)	-0.406 (inactive)	-1	0.0239	0.727	0.695	-1.17	-1.09	0.988	0.564 (inactive)	-0.96	-0.212	0.162 (inactive)
[N-]=[N+]=NCc1ccccc1[C@H]1OC(c2ccc(OCCCO)cc2)=N[C@@]1(CCS(=O)(=O)c1ccccc1)C(=O)NCc1ccccc1	1.14 (inactive)	-0.271	25 (active)	8.39 (active)	1.49 (inactive)	1.38 (inactive)	0.127	2.27 (inactive)	0.837 (inactive)	-0.887	2.47	-0.0706	1.35	-0.65	0.414	-0.627	-0.0258 (inactive)	-1.02	-0.531	1.73 (inactive)
COc1cc2c(cc1O)C(c1cccs1)N(Cc1sc3ccccc3c1Cl)CC2 (stereo not given)	-1.49 (inactive)	0.0479	10.4 (active)	3.63 (inactive)	-0.333 (inactive)	2.24 (inactive)	-0.511	-3.92 (inactive)	-2.48 (inactive)	-3.48	-3.77	0.623	-4.6	-3.27	-4.2	-3.1	-0.197 (inactive)	-0.894	-0.194	-0.403 (inactive)
Cc1ccc(F)cc1S(=O)(=O)N[C@@H]1CCN(Cc2cccc3[nH]ccc23)C1	-1.41 (inactive)	-0.007	1.27 (inactive)	0.137 (inactive)	0.0401 (inactive)	0.451 (inactive)	-0.453	0.116 (inactive)	-0.746 (inactive)	-0.541	0.139	-0.658	-0.415	-1.14	-0.864	0.0617	-0.65 (inactive)	0.263	-0.161	-0.398 (inactive)
CCOC(=O)C[C@H]1[C@H](OC(=O)c2ccc(C(=O)c3ccccc3)cc2)[C@@H](NC(=O)CC(C)C)c2cc(OCCCO)ccc2N1C(=O)Cc1ccc(OC)cc1	0.23 (inactive)	0.243	4.38 (inactive)	0.351 (inactive)	-0.0495 (inactive)	0.0625 (inactive)	-0.174	-0.354 (inactive)	0.528 (inactive)	0.522	-0.206	-0.194	-0.0232	0.467	-0.679	1.88	-0.689 (inactive)	0.573	0.288	0.189 (inactive)
O=C(CS)NCCCCCCNC(=O)[C@@H]1C[C@@H]2C(=O)NCC(=O)N2[C@@H]1c1ccc(O)cc1	1.58 (inactive)	0.0341	2.54 (inactive)	-0.164 (inactive)	1.62 (inactive)	-1.41 (inactive)	2.85	0.266 (inactive)	0.147 (inactive)	1.51	0.622	0.182	0.435	0.21	1.06	0.677	0.138 (inactive)	0.391	-0.386	-0.746 (inactive)

From PubChem BioAssay
